Measurements published in PubChem BioAssay AID648 (SRMLSC, 2007).
Screen size: about 86,000 compounds; about 920 (1.1%) were called active. Many of the other results were omitted from the sample, so actives are more common in it than they were. Unmarked numbers belong to inactive results.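 How the source made its calls: active means viability at or below 30%; inactive means viability above 30%.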

Assay: inhibitors of HUVEC proliferation, primary screen, cell-based, 384-well (AID 648);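 further: 100% = median luminescence of DMSO-only cell control wells on each plate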
Details: CellTiter-Glo luminescence, 72 h, stronger effect = lower value, screened at 10 µM (by protocol)
`C1=C(CCNc2ncnc3c2cnn3-c2ccccc2)CCCC1` showed a viability of 94.9%. For `OC(CNCC1CCCO1)Cn1c2ccc(Br)cc2c2cc(Br)ccc21` (stereo not drawn), the viability was 3.17% (active). For `CC1=C/C(=N\OS(=O)(=O)c2ccccc2)C=CC1=O`, the viability was 1.29% (active). For `CCOC(=O)c1cc2c(ccn2C)n1CC(=O)N1CCC(C)CC1`, the viability was 93.4%. With `C=CCn1c(N)c(C(=O)OCC(C)C)c2nc3ccccc3nc21` the viability was 66.4%. Molecule `CC(C)n1c(C(O)c2ccccc2)nc2ccccc21` (stereo not drawn) has a viability of 99.3%. In the case of `COc1cc(CC(=O)NCc2cccs2)cc(OC)c1OC`, the viability is reported as 98.3%. `OC(COc1ccc2c(c1)CCC2)CN1CCN(c2cccc(Cl)c2)CC1` (stereo not drawn) showed a viability of 83.9%. With `O=C(Nc1ccccc1)c1ccc2c(c1)OCO2` the viability was 94%. Work on `O=C1c2ccccc2C(=O)N1CCCc1nc(-c2ccccc2)no1` yielded a viability of 111%. `CCC1(C)Cc2c(sc3nc4n(c(=O)c23)CCCS4)CO1` (stereo not drawn) gave a viability of 101%. In the case of `CC(C)CCNc1nc(N2CCCC2)c2c(c1C#N)CCN(C)C2`, the viability is reported as 2.55% (active). For `CC(Nc1nc(N2CCCC2)nc2ccccc12)c1ccccc1` (stereo not drawn), the viability was 4.14% (active). For `C#CCNc1nc(C(C)C)nc2c1nnn2Cc1ccccc1F`, the viability was 127%. Work on `CC1(C)NC(=O)N(CCCCSc2ccc(Cl)cc2)C1=O` yielded a viability of 97.1%. With `Cc1cc(C)n(-c2nc(SCC(=O)N3CCCC3)c3c4c(sc3n2)CCCC4)n1` the viability was 16.2% (active). In the case of `COc1cc(C(=O)OC(C)C(=O)NCC2CCCCC2)cc(NC(=O)c2ccco2)c1OC` (stereo not drawn), the viability is reported as 100%. Molecule `COc1ccc(-c2n[nH]c(C)c2-c2ccc(OC)c(OC)c2)c(O)c1` has a viability of 48.7%. Molecule `CCCCCCc1cc2cc(-c3nnc(-c4cccc(OC)c4)o3)c(=O)oc2cc1O` has a viability of 31.1%. Work on `Cc1cc(-n2nc(C)cc2C)n2nc(C)c(-c3ccccc3)c2n1` yielded a viability of 106%. Molecule `CCOc1ccc(S(=O)(=O)N2CCCCCC2)c2ccccc12` has a viability of 102%. Work on `CN(C)CCNC(CC(=O)Nc1ccc(Cl)c(Cl)c1)C(=O)O` (stereo not drawn) yielded a viability of 93.2%. Work on `CCSc1nnc(NC(=O)Cc2ccccc2OC)s1` yielded a viability of 93.5%. Molecule `CCn1c(CNC(=O)c2ccccc2)nnc1SCC(=O)N1CCN(c2ccccc2)CC1` has a viability of 98.7%. With `CN=C1SC(CC(=O)Nc2ccc(C(=O)O)cc2)C(=O)N1C` (stereo not drawn) the viability was 88%. Work on `CCSc1nc(-c2ccc(OC)cc2)cc(-c2ccc(OC)cc2)c1C#N` yielded a viability of 100%. In the case of `COc1ccc(N(CC(=O)NC2CCCCC2)S(=O)(=O)c2c(C)[nH]c(=O)[nH]c2=O)cc1`, the viability is reported as 96.7%. With `COc1ccc(-c2cc3nc(C)c(CCC(=O)NC(C)CCc4ccco4)c(C)n3n2)c(OC)c1` (stereo not drawn) the viability was 88.3%. Work on `Cc1cc(C)cc(NC(=O)c2cccc(NC(=O)C3C4CC5OC(=O)C3C5C4)c2)c1` (stereo not drawn) yielded a viability of 92.7%. In the case of `c1ccc(-n2nc3ccccc3n2)cc1`, the viability is reported as 94.1%. In the case of `Cc1ccc(NC(=S)NC(NC(=O)Cc2cccc3ccccc23)C(Cl)(Cl)Cl)cc1` (stereo not drawn), the viability is reported as 4.6% (active). Work on `CC(=O)Oc1ccc(C(C)=O)c2c1OCCO2` yielded a viability of 82.4%. For `CC(C)(C)C1CCc2c(sc3nc(SCC(N)=O)nc(N)c23)C1` (stereo not drawn), the viability was 48.8%. In the case of `O=C(NCc1ccccc1)C1CCCN(S(=O)(=O)c2cccs2)C1` (stereo not drawn), the viability is reported as 93%. `COc1ccccc1/C=C/C1=NC(=C\N(C)C)/C(=O)O1` gave a viability of 90.8%. Work on `COc1ccccc1N1CCN(Cc2nnnn2CCc2ccccc2)CC1` yielded a viability of 100%. `CCCn1c(=O)c2ccccc2n2c(SCC(=O)/C(C#N)=C(\C)N)nnc12` showed a viability of 83.6%. Molecule `Brc1ccc(-c2nnc(-c3ccccc3)o2)o1` has a viability of 90.9%. In the case of `Cc1ccc(CNC(=O)CCNS(=O)(=O)c2cccc3nonc23)cc1`, the viability is reported as 95.1%. Molecule `O=C(Nc1ccc2nc3n(c(=O)c2c1)CCCCC3)c1ccccc1Cl` has a viability of 109%. For `Cc1cccc(C)c1N1CCN(S(=O)(=O)N2CCOCC2)CC1`, the viability was 108%. `COc1ccc(-c2nnco2)cc1OC` showed a viability of 102%. Work on `CCOC(=O)c1cnc(SCc2nc(N)nc(Nc3ccc(OC)cc3)n2)nc1N` yielded a viability of 111%.
